About 83,000 compounds went through this panel and 20% of them were active in at least one assay; those are over-represented in the sample as a whole.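 Cell lines were cultured in 96-well plates, exposed to a single compound concentration, and assessed for percent growth 48 hours later.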 Calls of active or inactive are those of the source. The calls were made as follows: active = growth percent below 10; inactive = the rest.
What was measured:
Assay in all cases: NCI-60 one-dose screen, 48 h (100 = growth as untreated, 0 = no growth, -100 = all killed)
Conditions in all cases: 10 µM unless noted
[1] = system: NCI-H23 lung
[2] = system: NCI-H226 lung
[3] = system: NCI-H322M lung
[4] = system: HOP-62 NSCLC
[5] = system: HOP-92 NSCLC
[6] = system: NCI-H522 lung
[7] = system: A549/ATCC NSCLC
[8] = system: 786-0 renal
[9] = system: COLO 205 colon

Measured: growth

Cc1nc(-c2ccccc2)cc2c(O)c(C(=O)N/N=C/c3ccc(N(C)C)cc3)[nH]c(=O)c12
inactive: [1] 78.1% | [2] 107% | [3] 90.5% | [4] 77.3% | [5] 32% | [6] 72.7% | [7] 40.5% | [8] 79.2% | [9] 109%

N#Cc1c(-c2ccc(C(F)(F)F)cc2)cc(N2CC(O)C2)n2c1nc1ccccc12
active: [4] 7.8% | [5] -3.02%
inactive: [1] 67.7% | [2] 16.9% | [3] 60.8% | [6] 34.7% | [7] 48.1% | [8] 20.7%

C=C(CNCCc1ccc(O)cc1)[C@@H]1CC[C@]2(COC3CCCCO3)CC[C@]3(C)[C@H](CC[C@@H]4[C@@]5(C)CCC(NCCO)C(C)(C)[C@@H]5CC[C@]43C)[C@@H]12 (stereo partly specified)
active: [1] -81% | [2] -54.2% | [3] -96.5% | [4] -89.2% | [5] -80.8% | [6] -77.3% | [7] -88.6% | [8] -90.2%

O=C1Nc2ccccc2SC1C1SC(=S)N(Cc2ccccc2)C1=O (stereo unspecified)
inactive: [1] 96.5% | [2] 107% | [3] 113% | [4] 110% | [5] 53.1% | [6] 100% | [7] 93% | [8] 100%

CCCCN1CCN(c2ccc3nc(-c4ccc5nc(-c6cc(OC)c(OC)c(OC)c6)[nH]c5c4)[nH]c3c2)CC1
inactive: [1] 82.9% | [2] 77.6% | [3] 86.4% | [4] 61.4% | [5] 49.9% | [6] 52.8% | [7] 105% | [8] 50.6%

CCN(CC)CCCC(C)NCc1ccccc1 (stereo unspecified)
inactive: [1] 101% | [2] 109% | [3] 88.1% | [4] 108% | [5] 85.1% | [6] 73.3% | [7] 99.5% | [8] 89.8%

N=C(N)c1ccc(-c2ccc(-c3ccc(Cl)c(Cl)c3)o2)cc1
active: [3] -23% | [7] -6.23% | [8] -91.1%
inactive: [1] 45.4% | [2] 90.5% | [4] 42.3% | [5] 58.9% | [6] 57.7%

CCCCCCCC/C=C/CCCCCCCC1=NCC[N+]1(CCO)CCO
inactive: [1] 67.9% | [2] 71.1% | [3] 83.8% | [4] 74.8% | [5] 46.4% | [6] 29% | [7] 81.9% | [8] 72.3%

NC(N)=N/N=C/c1ccc(Br)cc1
inactive: [1] 56.4% | [2] 72.1% | [3] 98.6% | [4] 10.2% | [5] 49.3% | [6] 40% | [7] 34.6%
active: [8] -38.3%

O=C(NCc1cccnc1)c1cc(-c2csc3c(=O)cc(N4CCOCC4)oc23)cc2c1OCCO2
inactive: [1] 50.3% | [2] 49.8% | [3] 40% | [4] 30.9% | [5] 19.3% | [6] 28.4% | [7] 40.2% | [8] 43.5%

— PubChem BioAssay (NCI)
